Test results taken from PubChem BioAssay AID720697 (Broad Institute, 2013).
Results with a measured potency or affinity are listed apart. Inconclusive results are not listed. Activity calls are given as the source filed them.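 How the source made its calls: active means signal loss with fitted half-maximal concentration at or below twice the top valid tested dose in every test run; inconclusive means runs disagree, flat 30 to 70% signal loss, or poor fit; inactive means all runs flat, opposite direction, or potency beyond limit.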

Assay: HEK293T cytotoxicity, dose response, cytotoxicity control for miR-122 modulator project, cell-based, inhibitor set, cherry-pick, set 2 (AID 720697);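 further: 0% = median of neutral control wells and -100% = MG132 positive control wells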
Conditions: HEK293T viability, CellTiter-Glo luminescence, 48 h; series mostly up to 26 µM
With `COc1ccc(-c2nc(NC(=O)CSc3nnc(C)s3)ns2)cc1` the outcome was “inactive”. With `CCc1ccccc1NC(=O)CN(C)C(=O)Cn1ncc(Cl)c(Cl)c1=O` the activity change, negative = cytotoxicity was -65.2% [at 6 µM] (inactive). In the case of `CO[C@@H]1CN(C)C(=O)c2ccc(NS(=O)(=O)c3ccc(C)cc3)cc2OC[C@@H](C)N(C(=O)NC(C)C)C[C@H]1C`, the outcome is reported as “inactive”. With `CO[C@@H]1CN(C)C(=O)c2ccc(NC(=O)c3nc4ccccc4s3)cc2OC[C@H](C)N(Cc2cccnc2)C[C@H]1C` the outcome was “inactive”. In the case of `C/C=C/c1ccc([C@H]2[C@@H](CO)N(Cc3ccccn3)[C@H]2CNC(=O)CC)cc1`, the outcome is reported as “inactive”. With `CC(=O)Nc1ccc2c(c1)C(=O)N(C)[C@@H]1CC[C@@H](CC(=O)NCc3ccc(Cl)cc3)O[C@H]1CO2` the outcome was “inactive”. For `C=CCNC(=S)NNC(=O)c1cccn(Cc2ccc(Cl)c(Cl)c2)c1=O`, the outcome was “inactive”. With `C/C=C/c1ccc([C@@H]2[C@H](CO)N[C@H]2CN(CC(C)C)C(=O)c2ccccn2)cc1` the outcome was “inactive”. For `Cc1ccc(-c2noc(CCC(=O)Nc3ccccc3C)n2)cc1`, the outcome was “inactive”. In the case of `COC(=O)C[C@H]1CC[C@@H]2[C@@H](COc3ccc(NC(=O)Nc4ccc(Cl)cc4)cc3C(=O)N2C)O1`, the outcome is reported as “inactive”. In the case of `COCC(=O)Nc1ccc2c(c1)C(=O)N(C)[C@@H]1CC[C@H](CC(=O)NCc3ccccc3F)O[C@H]1CO2`, the outcome is reported as “inactive”. With `CCCNC(=O)Nc1ccc2c(c1)OC[C@@H](C)N(CCC)C[C@H](C)[C@H](OC)CN(C)C2=O` the outcome was “inactive”. With `CCS(=O)(=O)Nc1ccc2c(c1)C(=O)N(C)[C@@H]1CC[C@@H](CC(=O)NCCCN3CCOCC3)O[C@H]1CO2` the outcome was “inactive”. For `CN1C(=O)c2cc(NC(=O)c3ccc(F)cc3)ccc2OC[C@@H]2O[C@@H](CC(=O)O)CC[C@@H]21`, the outcome was “inactive”. With `Cc1ccccc1NCN1C(=O)C2C3C=CC(C3)C2C1=O` (configuration not stated) the outcome was “inactive”. In the case of `CCCNC(=O)C[C@@H]1CC[C@@H]2[C@H](COc3ccc(NC(=O)Nc4ccccc4F)cc3C(=O)N2C)O1`, the outcome is reported as “inactive”. For `COC(=O)C[C@@H]1CC[C@@H]2[C@@H](COc3ccc(NS(=O)(=O)c4ccccc4F)cc3C(=O)N2C)O1`, the outcome was “inactive”. With `CC(C)OCCCNC(=O)c1ccncc1` the outcome was “inactive”. For `C[C@@H]1CCCCO[C@@H](CN(C)CC2CCCCC2)[C@H](C)CN([C@@H](C)CO)C(=O)c2cc(NC(=O)Nc3cccc4ccccc34)ccc2O1`, the outcome was “inactive”. For `CN[C@H]1C[C@H]2c3[nH]c4ccc(-c5ccc(OC)cc5)cc4c3CCN2C(=O)[C@H]1[C@H](C)O`, the outcome was “inactive”. With `COc1ccc(-c2c(C)nn3c(N)c(-c4ccccc4)cnc23)cc1OC` the outcome was “inactive”. In the case of `COCC(=O)N(C[C@@H]1N[C@H](CO)[C@H]1c1ccc(C2=CCCC2)cc1)C(C)C`, the outcome is reported as “inactive”. For `COc1cccc(C(=O)N2C[C@H]3[C@@H](c4ccccc42)[C@H](CO)N3C(C)=O)c1`, the outcome was “inactive”. In the case of `COc1ccc(CNC(=O)C[C@H]2CC[C@H]3[C@H](COc4ccc(NC(=O)C(C)C)cc4C(=O)N3C)O2)cc1`, the outcome is reported as “inactive”. For `COc1ccc(NC(=O)COC(=O)CCCc2c[nH]c3ccccc23)cc1`, the outcome was “inactive”. In the case of `COCCNC(=O)C[C@H]1CC[C@@H]2[C@@H](COc3ccc(NS(=O)(=O)c4ccc(Cl)cc4)cc3C(=O)N2C)O1`, the outcome is reported as “inactive”. For `CN(C)CCNC(=O)C1CC(=O)N(c2ccc(F)c(Cl)c2)C1` (configuration not stated), the outcome was “inactive”.
